Data from PubChem BioAssay (NCI).
This is part of a sample that, as a whole, favours compounds with a hit. Of some 83,000 tested, about 20% had one in any assay.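 Activity criterion: percent growth below 10, measured after cells in 96-well plates were exposed to a single compound concentration for 48 hours.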 Calls of active or inactive are those of the source.

Key:
Experiment in all cases: NCI-60 one-dose screen, 48 h (100 = growth as untreated, 0 = no growth, -100 = all killed)
Details in all cases: 10 µM
DU-145 prostate = test system: DU-145 prostate
K-562 leukemia = test system: K-562 leukemia
MALME-3M melanoma = test system: MALME-3M melanoma
MDA-MB-231 breast = test system: MDA-MB-231 breast
RXF 393 renal = test system: RXF 393 renal
SF-268 CNS = test system: SF-268 CNS
SF-295 CNS = test system: SF-295 CNS
SF-539 CNS = test system: SF-539 CNS
UACC-257 melanoma = test system: UACC-257 melanoma
M14 melanoma = test system: M14 melanoma

Measured: growth

CC(C)=C1CCC(C)C/C1=N\N=C(N)N (stereo not given)
inactive: DU-145 prostate 105% | K-562 leukemia 97.9% | MALME-3M melanoma 100% | MDA-MB-231 breast 113% | RXF 393 renal 107% | SF-268 CNS 99.2% | SF-295 CNS 98.4% | SF-539 CNS 104% | UACC-257 melanoma 93.5% | M14 melanoma 102%

CCN(CCCNC(=O)Cc1cc(=O)oc2cc(N(C)C)ccc12)CCNc1ccnc2cc(Cl)ccc12
inactive: DU-145 prostate 109% | MALME-3M melanoma 88.2% | MDA-MB-231 breast 78.7% | RXF 393 renal 74.6% | SF-268 CNS 92.1% | SF-295 CNS 80.5% | SF-539 CNS 25.2% | UACC-257 melanoma 41.9% | M14 melanoma 11.5%
active: K-562 leukemia 0.722%

O=C(Nc1ccc(OCc2nnc(-c3ccccc3)o2)c(F)c1)Nc1ccc(Cl)c(Cl)c1
inactive: DU-145 prostate 64.1% | K-562 leukemia 34.4% | MALME-3M melanoma 57.8% | MDA-MB-231 breast 64.5% | RXF 393 renal 56.3% | SF-268 CNS 80.7% | SF-295 CNS 39.4% | SF-539 CNS 75.5% | UACC-257 melanoma 59.9% | M14 melanoma 70.4%

COc1ccc2nc(NC(=O)Nc3c(F)cccc3F)sc2c1
inactive: DU-145 prostate 105% | K-562 leukemia 94.5% | MALME-3M melanoma 105% | MDA-MB-231 breast 119% | RXF 393 renal 106% | SF-268 CNS 109% | SF-295 CNS 102% | SF-539 CNS 104% | UACC-257 melanoma 102% | M14 melanoma 104%

COc1ccc(N2CCN(c3nc(-c4ccccc4)c(C#N)c(=O)[nH]3)CC2)cc1
inactive: DU-145 prostate 107% | K-562 leukemia 87.6% | MALME-3M melanoma 80.8% | MDA-MB-231 breast 106% | RXF 393 renal 105% | SF-268 CNS 108% | SF-295 CNS 102% | SF-539 CNS 99.6% | UACC-257 melanoma 109% | M14 melanoma 96.8%

COc1cccc2c1C(=O)c1c(O)c3c(c(O)c1C2=O)C[C@@](O)(C(=O)COC(=O)c1cccnc1)C[C@@H]3OC1CC(N)C(O)C(C)O1 (stereo not given in full)
active: DU-145 prostate 7.78% | K-562 leukemia 1.5% | MALME-3M melanoma -66.7% | MDA-MB-231 breast -18.6% | RXF 393 renal -64.5% | SF-268 CNS -30% | SF-295 CNS -56.8% | SF-539 CNS -36.4% | UACC-257 melanoma -54.7% | M14 melanoma -43.4%

CC(=O)O[C@H]1CC[C@@]2(C)[C@@H](CC[C@@H]3[C@@H]2CC[C@]2(C)C=C(C=O)C[C@@H]32)C1
inactive: DU-145 prostate 49.5% | K-562 leukemia 82.3% | MALME-3M melanoma 66.8% | MDA-MB-231 breast 103% | RXF 393 renal 120% | SF-268 CNS 66.6% | SF-295 CNS 97.1% | SF-539 CNS 92.7% | UACC-257 melanoma 98.6% | M14 melanoma 65.3%

N=C(N)c1ccc(-c2ccc(-c3ccccc3)s2)s1
active: DU-145 prostate -93.8% | K-562 leukemia -63.1% | MALME-3M melanoma -81.1% | MDA-MB-231 breast -76.8% | RXF 393 renal -93.2% | SF-268 CNS -56.6% | SF-295 CNS -75.3% | SF-539 CNS -54.7% | UACC-257 melanoma -59.9% | M14 melanoma -68.9%

O=C(NCCCl)c1cc(Cl)cc(Cl)c1
inactive: DU-145 prostate 111% | K-562 leukemia 101% | MALME-3M melanoma 97.8% | MDA-MB-231 breast 121% | RXF 393 renal 114% | SF-268 CNS 112% | SF-295 CNS 92.4% | SF-539 CNS 101% | UACC-257 melanoma 91.8% | M14 melanoma 116%

COc1cc(-c2nc3ccccc3[nH]2)ccc1OCc1nnc(-c2ccc(Br)cc2)o1
inactive: DU-145 prostate 84.8% | K-562 leukemia 57.3% | MALME-3M melanoma 67.4% | MDA-MB-231 breast 76.2% | RXF 393 renal 87% | SF-268 CNS 96.8% | SF-295 CNS 102% | SF-539 CNS 110% | UACC-257 melanoma 97% | M14 melanoma 91.9%

Cc1cc(Nc2cccc(F)c2)nc(NCc2ccccc2)n1
inactive: DU-145 prostate 22.8% | K-562 leukemia 13.3% | MALME-3M melanoma 43.9% | MDA-MB-231 breast 20.9% | RXF 393 renal 76.6% | SF-268 CNS 40.4% | SF-295 CNS 16.7% | SF-539 CNS 56.8% | UACC-257 melanoma 29.8% | M14 melanoma 28.5%
